Each structure is given as a SMILES string. In all, about 320,000 compounds went through this assay and about 2,100 (0.66%) were called active. Not shown: some 53% with an inconclusive outcome. Calls come from the whole dose curve; as a rule, active = well fitted inhibition curve with a large enough effect in the signal ratio, with a control signal flat (not every such curve was filed as active); inconclusive = small, poorly fitted or top-dose-only effect, or effect the other way, or a change in a side signal; inactive = flat fitted curve, though single readings scatter; the % refers to the signal ratio. Shown is part of a subset that was picked to be rich in actives.
Potency is the fitted concentration of half-maximal effect.

The nature of the experiment: qHTS Assay for Lipid Storage Modulators in Drosophila S3 Cells.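 For cell number change: cells counted by Cell Tracker Red CMTPX staining in the red channel.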 For lipid storage change, negative = inhibition: % is set by controls: 0 for no effect and ±100 for the full control effect. Particulars: BODIPY lipid droplet fluorescence, 18-24 h, cells fed with added oleic acid; cell number change: measured here: cell count max response; series mostly up to 46.1 µM; lipid storage change, negative = inhibition: at the top concentration. The procedure, abridged: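 Laser-scanning cytometry quantifies lipid droplet accumulation (500–530 nm total intensity; droplet/cell object ratio) in oleic acid-fed (400 uM added) Drosophila S3 cells treated with a concentration series. 20 uM Triacsin C defined 100% inhibition.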
In general terms: Quantitative high-throughput screening tests each substance at several concentrations.
On to `CCN(C(=O)CCC(=O)N(CC)c1ccccc1)c1ccccc1`, for which the “lipid storage change, negative = inhibition” value was 15.9% (inactive) and the cell number change was -0.108%.

On to `O=C(O)c1ccc(CSc2nnc(-c3ccco3)o2)cc1`, for which the Potency is 1.84 µM (active).

For the compound `CN(C(=O)c1ccccc1Cl)c1ccccc1`, the “lipid storage change, negative = inhibition” value is -1.64% (inactive).

Consider `CCC(C)(C)n1nnnc1C(c1cccnc1)N1CCN(c2cccc(C(F)(F)F)c2)CC1` (stereo not given), for which the “lipid storage change, negative = inhibition” value was -18.5% (inactive) and the cell number change was -8.43%.

For the compound `O=[N+]([O-])c1ccc(-c2ccc(S(=O)(=O)N3CCOCC3)cc2)cc1`, the “lipid storage change, negative = inhibition” value is 20.9% (inactive) and the cell number change is -1.81%.

As to `CC(=O)C(=Cc1ccc(O)cc1)C(C)=O`, the “lipid storage change, negative = inhibition” value was -1.96% (inactive) and the cell number change is -7.54%.

With `Cc1cc2c(cc1S(=O)(=O)N(C)c1ccccc1)NC(=O)CO2`, the “lipid storage change, negative = inhibition” value was -11.8% (inactive) and the cell number change was -11.6%.

In the case of `O=C(CN1CCN(C(=O)c2ccco2)CC1)Nc1cc(Cl)ccc1Cl`, the “lipid storage change, negative = inhibition” value is -22.6% (inactive) and the cell number change was -13.1%.

With `Cc1cc2occ(CC(=O)NCc3cccs3)c2cc1C(C)C`, the Potency was 1.46 µM (active) and the cell number change was determined as -2.8%.

For the compound `CCN(C(=O)CCNC(=O)Cn1cnc2ccccc2c1=O)c1ccccc1F`, the result was inactive and the cell number change worked out at -0.794%.

As for `CCc1cc(C(=O)OC)c(NC(=O)CN2CCN(C(=O)c3ccco3)CC2)s1`, the “lipid storage change, negative = inhibition” value is -16.1% (inactive) and the cell number change stood at 13.8%.

Regarding `Cc1ccccc1NC(=O)CN1CCN(C(=O)c2ccco2)CC1`, the “lipid storage change, negative = inhibition” value is -7.52% (inactive) and the cell number change was found to be 25%.

Consider `c1cnc(N2CCN(c3ccc4ccccc4n3)CC2)nc1`, for which the Potency was 0.651 µM (active) and the cell number change turned out to be 23.8%.

Consider `S=C(NCc1ccccc1)NCc1cccc(Cl)c1`, for which the “lipid storage change, negative = inhibition” value was -9.43% (inactive) and the cell number change stood at 7.23%.

In the case of `Cc1cc(C(=O)N/N=C/c2ccc(Cl)c([N+](=O)[O-])c2)c(C)n1-c1ccc(F)cc1`, the “lipid storage change, negative = inhibition” value was 14.7% (inactive) and the cell number change amounted to -1.33%.

Consider `COc1ccc(-c2cc(C(=O)N3CCCCCC3)c3ccccc3n2)c(OC)c1`, for which the compound was called inactive.

With `Cc1ccc(Cn2nnc3c(=O)[nH]c(C4CCN(S(=O)(=O)c5ccccc5)CC4)nc32)cc1`, the “lipid storage change, negative = inhibition” value was -14.5% (inactive).

For `CCOc1ccc(N(C(C)C(=O)NC2CCCCCC2)S(C)(=O)=O)cc1` (stereo not given), the outcome was inactive.

Turning to `CCn1c(=O)c2sccc2n2c(CCCC(=O)NC3CCN(Cc4ccccc4)CC3)nnc12`, the “lipid storage change, negative = inhibition” value was -11.5% (inactive).

Take `COc1ccc(C(C)=O)cc1CSc1nnc(SCc2cc(C(C)=O)ccc2OC)s1`: the “lipid storage change, negative = inhibition” value is 12.7% (inactive) and the cell number change is 7.73%.

For `COc1cccc(COC(=O)c2ccc3c(c2)NC(=O)C(C)S3)c1OC` (stereo not given), the Potency was 3.26 µM (active).

Turning to `Cc1ccccc1NC(=O)COC(=O)c1ccc(S(=O)(=O)N2CCCC2)cc1`, the outcome was inactive and the cell number change stood at 10.7%.

Take `CC1(C)CC(C(CC(=O)Nc2nccs2)c2ccccc2)CCO1` (stereo not given): the compound was called inactive and the cell number change was -3.73%.

Regarding `CC(C)c1nc2sc3c(=O)[nH]cnc3c2c2c1CCC2`, the “lipid storage change, negative = inhibition” value was 5.84% (inactive) and the cell number change is -2.67%.

As for `COc1ccc(C2=NC(c3ccccc3)CO2)cc1` (stereo not given), the “lipid storage change, negative = inhibition” value is -12.2% (inactive) and the cell number change was -8.42%.

In the case of `O=C(O)COc1ccc(/C=N/NC(=O)c2ccccc2Br)cc1`, the “lipid storage change, negative = inhibition” value is -20% (inactive) and the cell number change was -13.2%.

Consider `CCN1CCN(Cc2ccc(NC(=O)c3ccc(C)c(NC(=O)N4CCNC4=O)c3)cc2C(F)(F)F)CC1`, for which the “lipid storage change, negative = inhibition” value is 17.8% (inactive) and the cell number change was 25.7%.

For the compound `O=C(O)C1CCCN1S(=O)(=O)c1ccccc1` (stereo not given), the compound was classed as inactive and the cell number change is 14%.

Take `O=C(COC(=O)c1ccc(OC(F)F)cc1)NCCNC(=O)COC(=O)c1ccc(OC(F)F)cc1`: the “lipid storage change, negative = inhibition” value was 1.33% (inactive) and the cell number change was -4.4%.

As for `COc1ccc(OC(=O)NCCc2ccccc2)cc1`, the “lipid storage change, negative = inhibition” value is 6.1% (inactive).

With `CCCS(=O)(=O)N1CCN(CCCc2ccccc2)CC1`, the “lipid storage change, negative = inhibition” value is 9.48% (inactive) and the cell number change amounted to 6.21%.

Turning to `O=C1c2ccccc2CN1Cc1ccccc1`, the call was inactive and the cell number change was 10.2%.

Turning to `CC(C)[C@H](N)c1cn([C@@H](CC(N)=O)C(=O)N2CCNCC2)nn1`, the “lipid storage change, negative = inhibition” value was 7.43% (inactive) and the cell number change turned out to be 10%.

For `CSc1ccc(CCNC(=O)CN2C(=O)CCSc3ccccc32)cc1`, the “lipid storage change, negative = inhibition” value was 4.79% (inactive) and the cell number change was 2.42%.

With `c1ccc(CCNCC2COc3ccccc3O2)cc1` (stereo not given), the “lipid storage change, negative = inhibition” value was 7.04% (inactive) and the cell number change stood at 16.7%.

Consider `COc1ccc(/C(O)=C2/C(=O)C(=O)N(CCN(C)C)C2c2ccccc2)cc1Cl` (stereo not given), for which the “lipid storage change, negative = inhibition” value is 4.66% (inactive) and the cell number change came out at -4.09%.

For `C=CCOc1ccc(-c2nc3c(c(=O)[nH]c(=O)n3Cc3ccccc3)n2CCCOC)cc1`, the “lipid storage change, negative = inhibition” value is -1% (inactive) and the cell number change was determined as 4.84%.

As to `O=C1CC(c2ccc3c(c2)OCCO3)Oc2ccc([N+](=O)[O-])cc21` (stereo not given), the Potency is 7.31 µM (active) and the cell number change is -9.91%.

With `CCCOc1ccc(N2C(=O)CC(NCc3cccs3)C2=O)cc1` (stereo not given), the “lipid storage change, negative = inhibition” value is 4.41% (inactive) and the cell number change was 15.4%.

Regarding `CC(C)(CO)N=C1NS(=O)(=O)c2cc([N+](=O)[O-])ccc21`, the “lipid storage change, negative = inhibition” value was 0.321% (inactive) and the cell number change was 2.18%.

As to `O=C1/C(=N\S(=O)(=O)c2cccs2)C([n+]2cccc(Cc3ccccc3)c2)=C([O-])c2ccccc21`, the Potency is 20.6 µM (active) and the cell number change is -9.11%.

As for `O=C(O)C1CC=CCC1C(=O)Nc1ccc(S(=O)(=O)N2CCCc3ccccc32)cc1` (stereo not given), the Potency was 23.1 µM (active) and the cell number change is 4.45%.

With `Cc1ccc(N2C(=O)C3C4C=CC(CC4)C3C2=O)c([N+](=O)[O-])c1` (stereo not given), the result was inactive.

Turning to `Cc1ccc(S(=O)(=O)N2CCOC2CNC(=O)C(=O)NCCCN2CCOCC2)cc1` (stereo not given), the cell number change is -5.14% and the outcome was “inactive [at 0.369 µM]”.

In the case of `C(=N\Nc1nc2ccccc2[nH]1)/c1ccccc1`, the “lipid storage change, negative = inhibition” value is -24.3% (inactive) and the cell number change is -28.7%.

For the compound `O=c1nc(/C=C/c2ccccc2C(F)(F)F)cc(C(F)(F)F)[nH]1`, the Potency is 0.517 µM (active) and the cell number change is -22.9%.

As for `CCNC(=S)NS(=O)(=O)c1ccc(CC)cc1`, the “lipid storage change, negative = inhibition” value was 6.51% (inactive) and the cell number change was -7.16%.

As to `CCOC(=O)C(C(=O)OCC)N(C#N)c1nc(N(C)C)nc(N(C)C)n1`, the “lipid storage change, negative = inhibition” value is 1.46% (inactive) and the cell number change was found to be 12.4%.

Take `COc1cccc(NC(=O)COc2ccc(C(=S)N3CCN(C)CC3)cc2OC)c1`: the Potency is 8.2 µM (active).

On to `COC(=O)c1ccccc1NC(=O)c1cccnc1`, for which the “lipid storage change, negative = inhibition” value is -6.62% (inactive) and the cell number change amounted to 10.2%.

Consider `CCC1=NN2C(=N)/C(=C/c3ccc(OS(=O)(=O)c4ccccc4)c(OC)c3)C(=O)N=C2S1`, for which the Potency is 1.84 µM (active) and the cell number change is 4.58%.

Consider `O=C(Nc1cccc2ncccc12)c1ccc([N+](=O)[O-])o1`, for which the Potency is 16.4 µM (active) and the cell number change is 26.1%.

`CC(Sc1ccccc1)C(=O)N1CCN(S(=O)(=O)c2ccccc2F)CC1` (stereo not given): the “lipid storage change, negative = inhibition” value was -1.62% (inactive) and the cell number change was determined as -14.5%.

With `COc1ccc(C2C(C(=O)c3ccco3)=C(O)C(=O)N2CC2CCCO2)c(OC)c1` (stereo not given), the “lipid storage change, negative = inhibition” value is -8.33% (inactive) and the cell number change is -0.87%.

With `CC(=O)Nc1ccc(C(=O)OC2CCOC2=O)cc1` (stereo not given), the “lipid storage change, negative = inhibition” value was -5.88% (inactive) and the cell number change was 3.14%.

On to `CNC(=O)C1CC(=O)N(c2ccc(F)c(Cl)c2)C1` (stereo not given), for which the compound was called inactive and the cell number change amounted to 9.35%.

For `COc1ccc2c(C)cc(N3CCOCC3)nc2c1`, the Potency was 4.61 µM (active) and the cell number change is -8.65%.

In the case of `Oc1ccc2ccccc2c1N=Nc1ccc(F)cc1`, the Potency is 5.8 µM (active) and the cell number change worked out at -18.6%.

With `COc1ccccc1C1C(C#N)=C(N)N(c2cccnc2)C2=C1C(=O)CC(C)(C)C2` (stereo not given), the “lipid storage change, negative = inhibition” value was -0.0654% (inactive) and the cell number change turned out to be -3.09%.

For `O=C(NCCO)c1cc2c([nH]c3ccccc32)c(-c2ccccc2)n1`, the “lipid storage change, negative = inhibition” value was -0.328% (inactive) and the cell number change is -12.4%.

These data come from PubChem BioAssay AID2685 (National Center for Advancing Translational Sciences (NCATS), 2010).
